# Where “and” joins values, the source holds several entries; their conditions need not be identical. Identical values can stand only once. Inconclusive results are not listed. A number with no mark means an inactive call. Calls of active or inactive are those of the source. Calls come from the whole dose curve; as a rule, active = well fitted inhibition curve with a large enough effect; inconclusive = small, poorly fitted or top-dose-only effect; inactive = flat fitted curve, though single readings scatter.
# Key:
# [1] = test system: CRL-7250; assay: Cytotoxic Profiling of Annotated Libraries Using Quantitative High-Throughput Screening (AID 1296008); details: Five cell lines viability, CellTiter-Glo ATP luminescence, 48-72 h; max response: hits give low values; note: potency is the fitted concentration of half-maximal effect; for max response: % is set by controls: 0 for no effect and ±100 for the full control effect
# Method in brief: (§1)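 Cytotoxicity was measured as CellTiter-Glo ATP luminescence, read after 10 min at room temperature. Compound treatment of the cells lasted 48 or 72 hr at 37 degrees Celsius in a qHTS format.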
# [2] = test system: HaCat; assay: as above; details: Five cell lines viability, CellTiter-Glo ATP luminescence, 48-72 h; max response: hits give low values
# Method in brief: as §1
# [3] = test system: NIH3T3; assay: as above; details: Five cell lines viability, CellTiter-Glo ATP luminescence, 48-72 h; max response: hits give low values
# Method in brief: as §1
# [4] = test system: HACAT; assay: qHTS assay to identify novel small-molecules to repurpose for Merkel cell carcinoma treatment (AID 1296009); details: MCC and control cell lines, CellTiter-Glo viability, 72 h; at 44.8 µM (top of the series) unless noted
# Method in brief: (§2)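 Cell viability, measured as CellTiter-Glo luminescence, was normalized between DMSO and no-cell wells. The cells had been exposed to 8- or 11-point compound dilutions for 72 hr at 37 degree celsius.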
# [5] = test system: TAB165; assay: qHTS profiling for inhibitors of Plasmodium falciparum proliferation (AID 504749); note: potency is the fitted concentration of half-maximal effect; details: P. falciparum in erythrocytes, SYBR Green DNA, 72 h; series mostly up to 28.7 µM
# Method in brief: (§3)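 SYBR Green fluorescence of parasite DNA, read after lysis and overnight dark incubation, measured growth over 72 h in erythrocyte culture at 0.3% parasitemia and 2.5% hematocrit. Data normalised to DMSO and 0.29 uM artemisinin, with plate-drift correction.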
# [6] = test system: W2; assay: as above; details: P. falciparum in erythrocytes, SYBR Green DNA, 72 h; series mostly up to 28.7 µM
# Method in brief: as §3
# [7] = test system: KB-3-1; assay: Cytotoxic Profiling of Annotated Libraries Using Quantitative High-Throughput Screening (AID 1296008); details: Five cell lines viability, CellTiter-Glo ATP luminescence, 48-72 h; max response: hits give low values; note: potency is the fitted concentration of half-maximal effect; for max response: % is set by controls: 0 for no effect and ±100 for the full control effect
# Method in brief: as §1
# [8] = test system: CRL-7250; assay: qHTS assay to identify novel small-molecules to repurpose for Merkel cell carcinoma treatment (AID 1296009); details: MCC and control cell lines, CellTiter-Glo viability, 72 h; at 44.8 µM (top of the series) unless noted
# Method in brief: as §2
# [9] = test system: HEK293; assay: Cytotoxic Profiling of Annotated Libraries Using Quantitative High-Throughput Screening (AID 1296008); details: Five cell lines viability, CellTiter-Glo ATP luminescence, 48-72 h; max response: hits give low values; note: potency is the fitted concentration of half-maximal effect; for max response: % is set by controls: 0 for no effect and ±100 for the full control effect
# Method in brief: as §1
# Note: nearly all actives have a fitted effect of over 60% in size.
structure (smiles),measurement,setting,value
C1CN2CCC1CC2,max response,[1],-5.27%
same,outcome,[2],inactive
same,outcome,[3],inactive
same,outcome,[4],inactive
CN(C)C(=S)SSC(=S)N(C)C,Potency,[5],2.51 µM (active)
same,Potency,[6],0.849 µM (active)
same,Potency,[1],0.75 µM (active)
same,max response,[7],-0.0008%
same,Potency,[3],0.422 µM (active)
CCO[C@H]1O[C@@H]2OC3(C)CC[C@H]4[C@H](C)CC[C@@H]([C@H]1C)[C@@]24OO3,max response,[1],3.38%
same,max response,[2],-19.4%
same,max response,[3],0.769%
CC(Cc1ccccc1)NCCCCl (configuration not stated),outcome,[1],inactive
same,outcome,[2],inactive
same,max response,[3],3.33%
same,outcome,[8],inactive
same,outcome,[4],inactive
CC1=C2[C@H]3OC(=O)[C@@H](C)[C@@H]3CC[C@@]2(C)C=CC1=O,max response,[9],-1.89%
same,outcome,[2],inactive
same,max response,[7],27.1%
same,max response,[3],-1.04%
same,outcome,[4],inactive
CC(Cc1ccccc1)NCc1ccccc1Cl (configuration not stated),Potency,[6],5.36 µM (active)
same,max response,[1],-20.3%
same,max response,[2],-41.8%
same,max response,[7],-8.17%
same,max response,[3],-14.1%
COc1ccc2c3c1O[C@H]1[C@@H](O)C=C[C@H]4[C@@H](C2)N(C)CC[C@@]341,Potency,[9],33.7 µM (active)
same,max response,[7],-15%
COc1cc(C[C@@H](C)N)c(OC)cc1C,max response,[1],-47.5%
same,max response,[7],-10.2%
same,max response,[3],-23.9%
O=C(CBr)Nc1ccc(Cl)cc1C(=O)c1ccccc1F,outcome,[1],inactive
same,max response,[2],3.69%
same,outcome,[3],inactive
same,outcome,[8],inactive
COc1cc(CC(C)N)c(OC)cc1Br (configuration not stated),max response,[2],-6.81%
same,max response,[7],-7.67% and -13.5%
CN1CCC(N(Cc2ccccc2)c2ccccc2)CC1,max response,[1],-21.6%
same,outcome,[2],inactive
same,max response,[3],-20.5%
same,outcome,[4],inactive
Oc1ccc2[nH]cc(CCCCN3CC=C(c4ccccc4)CC3)c2c1,Potency,[5],11.2 µM (active)
same,Potency,[6],5.36 µM (active)
same,max response,[1],4.19%
same,outcome,[2],inactive
same,max response,[7],7.3%
same,outcome,[4],inactive
NC1(c2ccccc2)CCCCC1,Potency,[9],38.2 µM (active)
same,max response,[2],1.23%
same,max response,[7],1.89%
same,max response,[3],-27.2%
CCC(=O)C(CCN(C)C)(c1ccccc1)c1ccccc1,max response,[1],-11.9%
same,max response,[2],-17.8%
same,max response,[3],2.72%
C=CC[C@]1(O)CC[C@H]2[C@@H]3CCC4=CC(=O)CCC4=C3C=C[C@@]21C,Potency,[9],11.9 µM (active)
same,max response,[2],1.64%
same,max response,[7],-5.35%
CN1C(=O)CN=C(c2ccccc2)c2cc(Cl)ccc21,max response,[2],-27.5%
same,max response,[7],-19.7%
CCS(=O)(=O)C(C)(C)S(=O)(=O)CC,Potency,[5],inactive
same,Potency,[6],inactive
same,max response,[1],-10.9%
same,max response,[7],3.51%
same,max response,[3],-2.98%
Cc1c(Cl)c(=O)oc2cc(OP(=O)(OCCCl)OCCCl)ccc12,Potency,[5],7.08 µM (active)
same,Potency,[6],6.75 µM (active)
same,max response,[2],1.96%
same,max response,[7],-0.0609%
same,max response,[3],-22.4%
CCN(CCCCOC(=O)c1ccc(OC)c(OC)c1)C(C)Cc1ccc(OC)cc1 (configuration not stated),outcome,[8],inactive
O=C(CCl)c1ccc(Cl)cc1Cl,outcome,[2],inactive
same,max response,[3],-36.1%
same,outcome,[4],inactive
CNC(=O)Oc1ccc2c(c1)[C@]1(C)CCN(C)[C@@H]1N2C,outcome,[8],inactive
CCC(=O)O[C@H]1CC[C@H]2[C@@H]3CCC4=CC(=O)CC[C@]4(C)[C@H]3CC[C@]12C,Potency,[5],inactive
same,Potency,[6],inactive
same,outcome,[2],inactive
same,max response,[7],-26.4%
same,max response,[3],0.89%
same,outcome,[4],inactive
c1ccc2c(c1)CCc1ccccc1N2,outcome,[8],inactive
Clc1ccc(CSC(Cn2ccnc2)c2ccc(Cl)cc2Cl)cc1 (configuration not stated),max response,[7],-15.3%
C#C[C@]1(O)CC[C@H]2[C@@H]3CCC4=CC(=O)CCC4=C3C=C[C@@]21CC,Potency,[6],7.57 µM (active)
same,outcome,[2],inactive
same,max response,[3],-4.44%
same,outcome,[4],inactive
C[C@]12Cc3nonc3C[C@@H]1CC[C@@H]1[C@@H]2CC[C@@]2(C)[C@H]1CC[C@]2(C)O,outcome,[2],inactive
same,max response,[3],-6.95%
same,outcome,[4],inactive
CN(C)CCN(Cc1ccccc1)c1ccccn1,outcome,[8],inactive
CCCCCC(N)=O,outcome,[8],inactive

# From PubChem BioAssay (NCATS)
